# hgDAF12 agonist: activates the H. glycines DAF-12 receptor ligand-binding domain. HEK293 GAL4-hgDAF12 UAS-luciferase reporter, agonist luminescence; normalized to butyrate control. AID 687014. 370,000 tested, 1.8% active. activation, % at 6.8 µM;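 active = activation above a cutoff set at the mean of all screened compounds plus 3 SD, cut at about 10% in these data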;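 note: 0% = DMSO wells and 100% = sodium butyrate wells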
# hcDAF-12 act: activators of H. contortus DAF-12 nuclear receptor. 370,000 tested, 1.4% active. activation, % at 6.8 µM. HEK293 hcDAF-12 lit1-tk-luc reporter, luminescence; 0% DMSO, 100% Δ7-dafachronic acid;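 active = activation above the mean of all tested compounds plus 3 SD, cut at about 5.5% in these data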;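 note: 100% = response to 3 µM Δ7-dafachronic acid high control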
# ssDAF12 agonist: activators of S. stercoralis DAF-12 nuclear receptor; HEK293 ssDAF-12/GRIP1 lit1-tk-luc reporter, luminescence; % of 3 µM dafachronic acid response; activation, % at 6.8 µM; 370,000 tested, 1% active; AID 652126;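 active = activation above the mean over all tested compounds plus 3 SD, cut at about 0.9% in these data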;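 note: 0% = DMSO-only wells and 100% = 3 µM delta7-dafachronic acid wells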
# DAX1 inh-1: NR0B1 (DAX1) inhibition | HEK293 Gal4-DAX1 luciferase reporter, luminescence | AID 504766 | 340,000 tested, 0.99% active | P51843 | inhibition, % at 6.75 µM;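 active = inhibition above the mean over all tested compounds plus 3 SD, cut at about 4.2% in these data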;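 note: 0% = DAX1-transfected cells with DMSO and 100% = empty-vector control cells with DMSO; inhibition shows as a rise in luminescence from relieved DAX1 repression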
# Target sequence (P51843 207-470 limits assumed): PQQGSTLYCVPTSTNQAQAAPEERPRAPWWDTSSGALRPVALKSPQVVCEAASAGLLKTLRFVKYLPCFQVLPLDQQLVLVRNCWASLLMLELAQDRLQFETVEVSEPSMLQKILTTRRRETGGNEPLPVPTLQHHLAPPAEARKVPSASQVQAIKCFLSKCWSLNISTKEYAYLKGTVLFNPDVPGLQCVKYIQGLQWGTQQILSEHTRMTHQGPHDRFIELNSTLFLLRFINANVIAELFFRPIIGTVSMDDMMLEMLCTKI
# DAX1 inh-2: blocks DAX1 repression of SF-1 activated StAR promoter | AID 652010 | 370,000 tested, 1.1% active | HEK293T StAR-luciferase reporter, SF-1/DAX-1 repression relief | inhibition, % at 6.8 µM;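 active = inhibition above the mean over all tested compounds plus 3 SD, cut at about 3.6% in these data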;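 note: 0% = DAX-1 cells with DMSO and 100% = cells lacking DAX-1 with DMSO; higher inhibition means more luminescence from relief of DAX-1 repression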
# Numbers without * were called inactive; · = not tested or not shown. The list is not random: actives were taken first. Their share in the collection is about 4.1%.
SMILES,hgDAF12 agonist,hcDAF-12 act,ssDAF12 agonist,DAX1 inh-1,DAX1 inh-2
Cc1oncc1C(=O)Nc1cccc2ccccc12,3,-2,-1,0,0
CCCCOCCCNC(=O)C[C@H]1C[C@@]2(C(=O)OC)C(=C[C@H](COCc3ccccc3)O[C@@H]2C)N(CCC2=CCCCC2)C1=O,-3,1,-1,·,1
COc1ccc(C(C)=O)cc1COC(=O)Cc1n[nH]c(=O)c2ccccc12,1,0,-1,5.3*,1
Cc1ccc(NC(=O)OCc2cc(-c3ccccc3)on2)cc1,1,0,-1,3,0
CNC(=O)Nc1ccc(S(N)(=O)=O)cc1,-1,-1,-1,0,0
CCOc1ccc(-n2c(SCc3cccc4ccccc34)nnc2-c2ccc(C)cc2)cc1,-3,-5,-2,·,-2
O=C(c1ccco1)[C@@H]1[C@@H]2C(=O)N(c3ccc(F)cc3)C(=O)[C@@H]2C2c3ccccc3C=CN21 (some centres undefined),3,5,0,·,0
COC(=O)c1cc(S(=O)(=O)N2CCN(c3ccccc3Cl)CC2)cn1C,0,-2,-1,·,-2
CCSc1nnc(NC(=O)C2CC2c2ccccc2)s1 (centres undefined),-3,-2,-1,12*,0
c1ccc2c(c1)Cc1cc(CN3CCOCC3)ccc1-2,13*,3,0,2,3
Cc1csc(NC(=O)c2ccccc2O)n1,4,0,0,1,1
O=[N+]([O-])c1cccc(S(=O)(=O)Nc2cccc(-c3ccc(N4CCOCC4)nn3)c2)c1,3,0,0,-1,4.4*
Cc1ccc(Cl)cc1NC(=S)NN,2,2,0.9*,·,0
CN(C(=O)c1ccc2nc(N)sc2c1)c1ccccc1,-1,-1,-1,-1,0
Cc1c2cnccc2c(C)c2c1oc1ccccc12,11*,2,-1,2,1
CS(=O)(=O)c1ccc(Cl)c(NC(=O)Cc2ccccc2F)c1,-2,0,-1,-1,0
O=[N+]([O-])c1ccc(/C=N/Nc2ccc3ccccc3c2)o1,4,6.4*,0,1,-2
C[C@@H]1CCCN1c1ccc2c(c1)OCCCN(C1CC1)S2(=O)=O,-2,0,-1,·,-1
O=C(COC(=O)COc1ccccc1[N+](=O)[O-])Nc1ccc(S(=O)(=O)N2CCCCC2)cc1,2,2,1.2*,0,0
COc1cc2c(cc1C1C(C#N)=C(N)OC3=C1C(=O)CC(C)(C)C3)OCO2 (centres undefined),-2,-1,-1,4.9*,0
COc1ccccc1NC(=O)N1CCCC(C(=O)Nc2cccc(C)c2C)C1 (centres undefined),0,0,-1,7.5*,0
Cc1ccc(-c2nnc3n2N=C(c2ccc(-c4ccccc4)cc2)CS3)cc1,-1,-4,-2,·,-2
O=C1c2ccccc2C(=O)N1CSc1nnc(Nc2ccccc2F)s1,-1,0,-1,-2,1
Nc1ccc(S(N)(=O)=O)cc1N,13*,4,1,7.3*,3
O=C(NCCc1c[nH]c2ccccc12)c1ccc([N+](=O)[O-])cc1,3,2,0,1,0
SMILES,hgDAF12 agonist,hcDAF-12 act,ssDAF12 agonist,DAX1 inh-1,DAX1 inh-2
Cc1ccc(N(CC(=O)N2CCCCC2)S(=O)(=O)c2ccc(C)cc2)cc1,0,-2,-1,4.6*,-1
Cc1cc(C(=O)COC(=O)c2cccn2C)c(C)n1Cc1ccco1,5,3,-1,-4,4.1*
Cc1ccc(SCC(=O)NNC(=O)c2cncc(Br)c2)cc1,-1,-1,-1,5.9*,0
O=S1(=O)CC(N2CCCC2)CN1C1CCCC1 (centres undefined),2,4,-1,·,1
COc1ccc(C(C(=O)NCc2ccccc2)n2c(-c3ccccn3)nc3ccccc32)cc1 (centres undefined),-3,-1,-1,·,-1
CCOC(=O)N(Cc1ccccc1)Cc1ccc(C(=O)N[C@@H](Cc2ccccc2)C(=O)O)cc1,2,-1,-2,6.5*,0
O=C(NCCN1CCOCC1)c1cc(-c2ccc(Br)cc2)on1,0,0,-1,1,0
COc1ccc(C(=O)N[C@H](C(=O)Nc2nc3ccccc3[nH]2)C(C)C)cc1,13*,3,0,2,1
O=C(CSc1nc2ccsc2c(=O)n1NC(=O)c1ccccc1)Nc1nccs1,11*,1,0,1,1
CC(=O)c1cccc(OCc2cc(C(=O)N3C[C@H]4CC[C@H]3C4)no2)c1,8,1,0,1,2
COc1ccc(N=c2cc(-c3ccc(OC)cc3)oc3ccccc23)cc1,8,0,1.0*,2,0
COc1ccc(NC(=O)CCC(=O)c2ccc(F)cc2)cc1,0,-1,-2,2,0
O=C(CNC(=O)c1cccc(S(=O)(=O)N2CCc3ccccc32)c1)Nc1ccc(F)c(F)c1F,-6,-1,-1,-1,-1
O=Cc1ccc(OCc2cccc(C(F)(F)F)c2)cc1O,3,-1,0,7.2*,-1
Cc1cccc2nc(CSc3nc4ccccc4o3)cn12,0,0,-1,-1,1
Cc1ccsc1/C=N/Nc1ncc(Cl)cc1Cl,11*,4,0,1,3
CC1CCN(C(=O)Cn2nnc(-c3cccs3)n2)CC1,8,3,0,6.0*,3.6*
Cc1ccc(-n2ncc3c(=O)n(CC(N)=O)cnc32)cc1C,3,3,-1,1,0
O=c1c2ccccc2oc2ccc(NCCCn3ccnc3)cc12,11*,5,1.8*,1,4.0*
O=C(NCc1cccnc1)c1cc(C2CCCCN2S(=O)(=O)c2ccc(F)cc2F)on1 (centres undefined),-2,-1,-1,·,0
CNC(=O)CC1C(=O)N(Cc2ccccc2)C(=S)N1NC(=O)c1cccc(F)c1 (centres undefined),2,-3,1.2*,-1,0
Nc1[nH]c(C(=O)c2ccccc2)c(-c2ccc3ccccc3c2)c1C(=O)NCc1ccc(-c2ccccc2)cc1,1,0,-1,·,1

# Screening data (PubChem BioAssay)
